A selection: hits, their analogues and other compounds. The true share with any hit is near 4.6%.
D1 ag = agonists of human D1 dopamine receptor. P21728. HEK293 T-REx D1 cells, calcium flux, agonist mode. activation, % at 2 µM. 360,000 compounds, 1% hits; further: 0% is about no effect
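Inducible HEK293 T-REx D1 cells, force-coupled to calcium signalling, were plated at 4000 cells/well with tetracycline and held overnight at 30 C. After no-wash calcium dye loading, compound-evoked calcium rise over 180 s flagged agonists.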
D1 PAM = enhances dopamine response at the human D1 receptor; potentiation, % at 10 µM; AID 504651; P21728; HEK293 TREx D1 cells, calcium flux, dopamine EC20 potentiation; 360,000 compounds, 0.036% hits; in the data active means potentiation above about 30%; further: 0% is about no effect
D1 antag = blocks dopamine activation of the human D1 receptor; AID 504652; HEK293 TREx D1 cells, calcium flux, dopamine EC80; stronger effect = lower value; P21728; 360,000 compounds, 3.2% hits; activity change, negative = inhibition, % at 10 µM; in the data active means activity change below about -30%; further: on the % scale 0 is the no-effect control and ±100 the full control effect
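Inducible Hek293 Trex D1 cells (tetracycline, overnight, 30 C). Calcium dye 30–90 min RT. Antagonist mode: EC80 dopamine added after 180 s compound read.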
TRHR enhancer = allosteric enhancers of human TRH receptor; P34981; TRHR cells, fluo-8 calcium fluorescence, EC20 TRH enhancement; enhancement, % at 2 µM; 360,000 compounds, 0.66% hits; in the data active means enhancement above about 30%; further: 0% is about no effect
Target sequence (P34981 whole entry, looked up): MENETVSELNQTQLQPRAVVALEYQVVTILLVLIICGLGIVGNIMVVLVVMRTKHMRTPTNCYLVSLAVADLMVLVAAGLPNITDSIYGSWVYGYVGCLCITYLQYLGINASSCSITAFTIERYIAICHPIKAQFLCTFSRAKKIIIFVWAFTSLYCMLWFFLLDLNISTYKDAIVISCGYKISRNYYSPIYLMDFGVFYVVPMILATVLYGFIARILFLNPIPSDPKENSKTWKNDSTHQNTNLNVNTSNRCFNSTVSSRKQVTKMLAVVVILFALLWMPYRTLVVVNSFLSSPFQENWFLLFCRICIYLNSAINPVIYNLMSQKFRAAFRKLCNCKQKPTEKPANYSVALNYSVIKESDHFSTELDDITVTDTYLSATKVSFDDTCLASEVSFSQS
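TRHR-expressing cells loaded with fluo-8 calcium dye were read kinetically (ex 480/em 530) during compound addition, then stimulated with an EC20 of TRH (10 nM final). Enhancement of the Gq-mediated intracellular calcium response was scored.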
TRHR agonist = agonists of human TRH receptor. TRHR cells, calcium flux fluo-8, FDSS agonist mode. 360,000 compounds, 0.18% hits. AID 493084. P34981. activation, % at 2 µM; further: 0% is about no effect
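Agonist-mode FDSS calcium read (Ex 480/Em 530, 1 s cycles) in 1536-well TRHR cells with fluo-8 dye, after 10-cycle baseline and 23 nL compound addition; TRH at EC20 (10 nM final) added afterwards for the enhancer phase.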
* hit, by the source's call. Unless noted, no stated cut-off is given here; in the data, active means activation above about 30%; inactive means the rest.

O=C1C2C3C=CC(CC3)C2C(=O)N1c1cccc(Br)c1 (stereo not drawn) was read as D1 ag 4, D1 PAM -5, D1 antag -37*, TRHR enhancer 6 and TRHR agonist -1.
Cc1cc(C)c2nc(-c3cccc(Cl)c3)c(C)c(C(=O)N3CCOCC3)c2c1 was read as D1 ag 0, D1 PAM 3, D1 antag 9, TRHR enhancer 33* and TRHR agonist 0.
`O=C(O)CC(c1cccc(C(F)(F)F)c1)N1CCS(=O)(=O)CC1` (stereo not drawn) gave D1 ag -1, D1 PAM -4, D1 antag -35*, TRHR enhancer -5 and TRHR agonist -1.
For Cn1c(=O)cc(OCC(=O)NCCCN2CCN(c3ccccc3F)CC2)c2ccccc21 the results were D1 ag 0, D1 PAM -8, D1 antag -13, TRHR enhancer 4 and TRHR agonist 0.
CCCCN1CCCc2cc(CN(CCCN3CCOCC3)C(=O)Nc3ccc(CC)cc3)ccc21 was read as D1 ag 2, D1 PAM -1, D1 antag 13, TRHR enhancer 0 and TRHR agonist 0.
Screening COc1cc(Nc2nc3c(S(=O)(=O)c4ccc(C)c(C)c4)nnn3c3ccsc23)cc(OC)c1 returned D1 ag 1, D1 PAM -4, D1 antag 3, TRHR enhancer -1 and TRHR agonist 0.
`CC(C)c1ccc(OC(=O)c2cccc(S(=O)(=O)N3CCN(C)CC3)c2)cc1` gave D1 ag 9, D1 PAM -12, D1 antag -28, TRHR enhancer 15 and TRHR agonist -1.
`Cc1ccc(N(CC(=O)NCCSCc2ccco2)S(=O)(=O)c2ccc(C)cc2)cc1` gave D1 ag 14, D1 PAM -2, D1 antag -38*, TRHR enhancer -7 and TRHR agonist 1.
CCN(CC)C(=O)/C(=C\c1ccc2c(c1)OCO2)NC(=O)c1ccc(Br)cc1 was read as D1 ag -1, D1 PAM -7, D1 antag -30*, TRHR enhancer 7 and TRHR agonist 0.
Screening COc1ccc(S(=O)(=O)N2CCN(CCOc3ccccc3Cl)CC2)cc1OC returned D1 ag 6, D1 PAM -14, D1 antag -51*, TRHR enhancer 1 and TRHR agonist 0.
Cc1ccc(NC(=O)Cc2noc3ccccc23)nc1 was read as D1 ag 2, D1 PAM 0, D1 antag -32*, TRHR enhancer 27 and TRHR agonist 1.
`CCc1sc(-c2c(C#N)c(N)nc3c2CCCCCC3)cc1[N+](=O)[O-]` gave D1 ag 73*, D1 PAM 20, D1 antag 22, TRHR enhancer 3 and TRHR agonist 4.
Cc1ccnc(N/C=C(\C#N)c2nc(-c3cccc(Br)c3)cs2)c1 was read as D1 ag 160*, D1 PAM -6, D1 antag -36*, TRHR enhancer 26 and TRHR agonist 0.
For Cc1[nH]c2ccccc2c1/C=N/NC(=O)c1cccc([N+](=O)[O-])c1 the results were D1 ag 1, D1 PAM -2, D1 antag -11, TRHR enhancer 2 and TRHR agonist -1.
For CCOc1ccc(Nc2oc(-c3ccc(COc4ccc(C)cc4)o3)nc2C#N)cc1 the results were D1 ag -2, D1 PAM -1, D1 antag 1, TRHR enhancer 15 and TRHR agonist 1.
Screening CC(NCc1cccc(OCc2ccccc2)c1)C(O)c1ccccc1 (stereo not drawn) returned D1 ag 42*, D1 PAM -3, TRHR enhancer -3 and TRHR agonist 2.
O=C(O)c1cccc(NC(=O)c2ccccc2NC(=O)c2ccccc2F)c1 was read as D1 ag 6, D1 PAM -4, D1 antag 1, TRHR enhancer 13 and TRHR agonist 1.
`Cc1ccc(NS(=O)(=O)c2ccc(C)c(NC(=O)COc3ccccc3)c2)c(C)c1` gave D1 ag -2, D1 PAM -11, D1 antag -46*, TRHR enhancer 1 and TRHR agonist -1.
For COc1ccc(Cl)cc1-n1c(/C=C/c2cccc3ccccc23)nc2ccccc2c1=O the results were D1 ag -3, D1 PAM -1, D1 antag -35*, TRHR enhancer -1 and TRHR agonist 0.
Screening COc1ccc(C2C(C(=O)c3ccccc3)N3c4ccccc4C=CC3C2[N+](=O)[O-])cc1 (stereo not drawn) returned D1 ag 41*, D1 PAM -3, D1 antag -6, TRHR enhancer 16 and TRHR agonist 15.
Screening COc1cc(OC)c(OC)cc1/C=C/c1nc2cc3ccccc3cc2c(=O)n1-c1ccc(Cl)cc1 returned D1 ag 23, D1 PAM -3, D1 antag -2, TRHR enhancer -3 and TRHR agonist 8.
Screening COc1ccc(C(=O)Nc2cccc(NC(=O)c3cccs3)c2)cc1 returned D1 ag 3, D1 PAM -5, D1 antag -31*, TRHR enhancer -3 and TRHR agonist 0.
For O=C(NCc1ccccc1)/C(=C/c1cccc([N+](=O)[O-])c1)NC(=O)c1ccco1 the results were D1 ag 2, D1 antag -6, TRHR enhancer 5 and TRHR agonist 0.
For Cc1ccc(/C=N/N(C)C2=NS(=O)(=O)c3ccccc32)o1 the results were D1 ag 2, D1 PAM -3, D1 antag -43*, TRHR enhancer -1 and TRHR agonist -1.
`COc1ccc(OCCOCCOc2ccc(C)cc2[N+](=O)[O-])cc1` gave D1 ag 8, D1 PAM 2, D1 antag -7, TRHR enhancer -1 and TRHR agonist 0.
For CCOC(=O)C1=C(O)/C(=C\c2cc(C)n(-c3ccc(F)cc3)c2C)N=C1C the results were D1 ag 6, D1 PAM -2, D1 antag -32*, TRHR enhancer 1 and TRHR agonist 4.
`O=C(COc1cccnc1[N+](=O)[O-])N1CCN(S(=O)(=O)c2ccccc2)CC1` gave D1 ag 0, D1 PAM -2, D1 antag 1, TRHR enhancer 0 and TRHR agonist 0.
Screening COc1cc(C)nc(NCc2ccccc2)n1 returned D1 ag 4, D1 PAM -3, D1 antag 3, TRHR enhancer -3 and TRHR agonist 0.
COc1ccc(/C=N/NC(=O)c2cccc(NC(C)=O)c2)c(OC)c1 was read as D1 ag 1, D1 PAM -4, D1 antag 4, TRHR enhancer -1 and TRHR agonist 0.
`COC(=O)c1ccc(C(=O)Nc2ccc(C(C)C)cc2N)cc1` gave D1 ag -2, D1 PAM 3, D1 antag -40*, TRHR enhancer 1 and TRHR agonist 0.

Screening data deposited in PubChem by National Center for Advancing Translational Sciences (NCATS).
